Here are results for nine compounds from PubChem BioAssay.

Test [1] can be described thus: P. berghei load reduction in hepatocytes – cell-based, HepG2, luciferase luminescence, HepG2 viability, primary screen (AID 624349; in the data active = parasite load remaining mostly below about 12%, no sharp cut-off; inactive = mostly above about 10%;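 note: 100% = mean of DMSO negative control wells on the same plate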). To be noted: P. berghei liver stage in HepG2, luciferase luminescence, concentration not given here; parasite load remaining: stronger effect = lower value; viability: measured here: HepG2 viability without parasites.
The nature of test [2]: signal quenchers or enhancers, Cy5 substrate/SSB – biochemical, NIH Clinical Collection, E. coli SSB, artefact control for HCV NS3 helicase inhibitor project (AID 743268; call rule not given here). To be noted: Cy5-oligo bound E. coli SSB, fluorescence interference.
For test [3], the system named is Hepatitis C virus NS3 helicase. The test can be described thus: blockers of NS3h binding to DNA – biochemical, fluorescence polarization, NIH Clinical Collection, primary screen (AID 743270; call rule not given here). To be noted: NS3 helicase binding to Cy5-dT15 DNA, stronger effect = higher value, concentration not given here.
The target in test [4] is Single-stranded DNA-binding protein (Escherichia coli (strain K12)) (UniProt P0AGE0). The test can be described thus: SSB-ssDNA binding inhibitors – biochemical, fluorescence polarization, NIH Clinical Collection, counter-screen for HCV NS3 helicase inhibitor project (AID 743271; in the data active = inhibition above about 28%). To be noted: E. coli SSB-DNA binding, stronger effect = higher value, concentration not given here.
A short description of test [5]: compounds distorting NS3 helicase fluorescence signal – biochemical, NIH Clinical Collection, artefact control for HCV NS3 helicase inhibitor project (AID 743272; call rule not given here;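 note: HCV NS3 helicase with a Cy5 labelled single stranded DNA probe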). To be noted: fluorescence interference counterscreen, HCV NS3 helicase assay; stronger effect = lower value.
Test [6] in a line: viability loss with induced miR-34 in A549 – imaging, A549 dox-inducible miR-34, nuclei and caspase counts, primary screen (AID 1347080;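 active = compounds whose cell count with miR-34 switched on is under 0.7 times the count with it off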). To be noted: A549 miR-34 inducible, Hoechst nuclei count, 48 h.
Test [7] can be described thus: galactose survival enhancers in mitochondrial complex I cybrids – cell-based, galactose medium, ATP luminescence, primary screen (AID 1645843;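 active = z-score of at least 1.8 in each of two replicates, scored against plate mean and spread of sample wells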;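 note: positive z means more ATP and so rescue of galactose-driven cybrid death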). To be noted: complex I mutant cybrid cells, 72 h, stronger effect = higher value.
Test [8] deals with F380Y. The test can be described thus: BK channel mutant inhibitors and activators – cell-based, U2OS BacMam, thallium flux, beta subunits, selectivity assay, profiling panel (AID 1259406).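 Note: initial slope of Thallos dye fluorescence rise after thallium is added; log ratio against the mean of 0.3% DMSO vehicle wells on the same plate.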 To be noted: U2OS BacMam BK variants, at 30 µM.
For test [9], the system named is F380Y/beta1. The description is as above. To be noted: U2OS BacMam BK variants, at 30 µM.
In test [10] the test system is F380Y/beta2Delta. The description is as above. To be noted: U2OS BacMam BK variants, at 30 µM.
The test system of test [11] is F380Y/beta4. The test is described as above. To be noted: U2OS BacMam BK variants, at 30 µM.
Test [12] concerns the target Calcium-activated potassium channel subunit alpha-1 (Homo sapiens) + Leucine-rich repeat-containing protein 26 (Homo sapiens) (UniProt Q12791+Q2I0M4). The test is described as above. To be noted: U2OS BacMam BK variants, F380Y/Slo1WT/gamma1, at 30 µM.
Test [13] relates to R275C. The description is as above. To be noted: U2OS BacMam BK variants, at 30 µM.
Test [14] has as its system R275C/beta1. Described as above. To be noted: U2OS BacMam BK variants, at 30 µM.
Test [15] concerns R275C/beta2Delta. The description is as above. To be noted: U2OS BacMam BK variants, at 30 µM.
The test system of test [16] is R275C/beta4. The test is described as above. To be noted: U2OS BacMam BK variants, at 30 µM.
Test [17] has as its system R275C/Slo1WT/beta2. The description is as above. To be noted: U2OS BacMam BK variants, at 30 µM.
Test [18] concerns Neuropilin-2 / VEGF-C interaction (human). The test can be described thus: small molecules blocking Neuropilin-2/VEGF-C interaction – biochemical, microplate binding format, z-score (AID 743281; call rule not given here). To be noted: microplate NRP2/VEGF-C binding assay; stronger effect = lower value.
Test [19] in a line: modulation of C. elegans fzo-1 (AID 1259413; call rule not given here;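 note: fzo-1 mutant C. elegans worms in liquid wells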). To be noted: C. elegans fzo-1 modulator screen, mean read-out; stronger effect = higher value.
[20] abbreviates: stronger effect = lower value, cell number ratio, induced over uninduced.
The mark [21] stands for this setting: measured here: relative caspase fold change +Dox/-Dox.
Where [22] appears, read: measured here: total cells with miR-34 induction, stronger effect = lower value.
Setting [23] is: measured here: total cells without miR-34 induction.

The source made the active and inactive calls.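 Rule for the calls, unless noted: active = thallium flux through the channel raised or lowered by more than 3 SD from vehicle-only wells, actives on both sides; inactive = the rest.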

Calcium-activated potassium channel subunit alpha-1 (Homo sapiens) + Leucine-rich repeat-containing protein 26 (Homo sapiens), sequence (Q2I0M4 whole entry, looked up, one chain of several): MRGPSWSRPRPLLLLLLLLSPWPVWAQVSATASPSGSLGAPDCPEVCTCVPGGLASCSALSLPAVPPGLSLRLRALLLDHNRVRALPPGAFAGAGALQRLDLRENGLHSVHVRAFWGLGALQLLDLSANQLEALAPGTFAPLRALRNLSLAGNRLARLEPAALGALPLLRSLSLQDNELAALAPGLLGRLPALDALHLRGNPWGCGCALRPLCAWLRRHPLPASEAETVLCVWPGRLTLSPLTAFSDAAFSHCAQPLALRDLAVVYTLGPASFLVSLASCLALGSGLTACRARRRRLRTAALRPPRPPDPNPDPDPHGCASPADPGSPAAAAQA

Take `CC(=CCC1=C(C)C(=O)c2ccccc2C1=O)CCCC(C)CCCC(C)CCCC(C)C` (configuration not stated): the parasite load remaining in [1] was 49.5% (inactive). Further, the viability in test [1] came out at 97.8%. For the same compound, the fluorescence ratio in [2] was 1.04 (inactive); in [5], 0.97 (inactive). In addition, the inhibition in test [3] is -1.36% (inactive); in [4], 3.34% (inactive). Besides, the results for the fold change in [6] (setting [20]) and in test [6] (setting [21]) were 1.25 (inactive) and 2.78, respectively. For the same compound, the cell count came to 7560 in [6] (setting [22]) and 6060 in test [6] (setting [23]). The z-score in test [7] is -1.38 (inactive). In addition, the log fold change Tl+ flux in [8] was -0.0115 (inactive); in test [9] it was 0.045 (inactive); in [10] it was 0.0296 (inactive); in [11], 0.0448 (inactive); in [12], 0.0507 (inactive); in [13], 0.0242 (inactive). Besides, the log fold change Tl+ flux was 0.0513 (inactive) in test [14], 0.0188 (inactive) in test [15], 0.0575 (inactive) in [16] and -0.0288 (inactive) in test [17].

In the case of `COc1cc(N)c(Cl)cc1C(=O)N[C@@H]1CCN(CCCOc2ccc(F)cc2)C[C@@H]1OC`, the parasite load remaining in [1] is 13.5% (inactive). The viability in test [1] was 57.3%. Further, the fluorescence ratio in [2] was 1 (inactive); in [5], 0.96 (inactive). The inhibition in test [3] is -2.77% (inactive); in [4] it was -0.1% (inactive). Besides, the z-score in test [18] is -0.527 (inactive); in test [7] it was -0.47 (inactive). Further, the mean signal in test [19] is 277 (inactive). For the same compound, the fold change is 0.991 (inactive) in test [6] (setting [20]) and 0.684 in test [6] (setting [21]). Also, the values for the cell count in test [6] (setting [22]) and in [6] (setting [23]) were 6800 and 6860, respectively. For the same compound, the log fold change Tl+ flux in test [8] is 0.00662 (inactive); in test [10], 0.0148 (inactive); in [12], -0.0526 (inactive); in test [13] it was 0.0357 (inactive); in test [14], -0.0487 (inactive); in [15] it was 0.039 (inactive).

Consider `C#C[C@]1(O)CC[C@H]2[C@@H]3CCC4=CC(=O)CC[C@@H]4[C@H]3CCC21C` (some centres not stated), for which the mean signal in test [19] was 236 (inactive).

`CO[C@H]1C=CO[C@@]2(C)Oc3c(C)c(O)c4c(O)c(c5c(c4c3C2=O)NC2(CCN(CC(C)C)CC2)N=5)=NC(=O)/C(C)=C\C=C/[C@H](C)[C@H](O)[C@@H](C)[C@@H](O)[C@@H](C)[C@H](OC(C)=O)[C@@H]1C`: the mean signal in test [19] is 242 (inactive).

With `N[C@@H](C(=O)N[C@@H]1C(=O)N2C(C(=O)O)=C(CSc3cn[nH]n3)CS[C@H]12)c1ccc(O)cc1` (tested in a mixture with another compound), the parasite load remaining in test [1] was 100% (inactive). Further, the viability in test [1] amounted to 72.4%. Further, the fluorescence ratio in [2] is 1.06 (inactive); in [5], 1.01 (inactive). In addition, the values for the inhibition in [3] and in test [4] were 21.8% (active) and 56.1% (active), respectively. The log fold change Tl+ flux in test [8] was 0.0279 (inactive); in test [9] it was -0.0559 (inactive); in test [10], 0.00568 (inactive); in [11] it was -0.0478 (inactive); in [12] it was 0.0418 (inactive); in test [13], -0.0506 (inactive). Besides, the log fold change Tl+ flux in test [14] was 0.00628 (inactive); in test [15], 0.0029 (inactive); in test [16], -0.00667 (inactive); in test [17], 0.00247 (inactive).

Regarding `CO[C@H]1C=CO[C@@]2(C)Oc3c(C)c(O)c4c(O)c(c5c(nc6cc(C)ccn65)c4c3C2=O)NC(=O)C(C)=CC=C[C@H](C)[C@H](O)[C@@H](C)[C@@H](O)[C@@H](C)[C@H](OC(C)=O)[C@@H]1C`, the parasite load remaining in [1] is 97.9% (inactive). In addition, the viability in test [1] was found to be 78.8%. Further, the fluorescence ratio in test [2] was 0.98 (inactive); in test [5], 1.01 (inactive). Also, the figures for the inhibition in test [3] and in [4] were 1.19% (inactive) and 1.44% (inactive), respectively. Also, the log fold change Tl+ flux in test [8] is -0.487 (active); in test [9] it was -0.224 (active); in test [10] it was -0.411 (active); in [11] it was -0.508 (active); in test [12] it was -0.124 (active); in test [13], -0.242 (active). Also, the log fold change Tl+ flux was 0.0122 (inactive) in [14], -0.0244 (inactive) in test [15], -0.0127 (inactive) in [16] and -0.00936 (inactive) in [17].

Regarding `Cc1cc(=O)oc2cc(NC(=O)C3CCC(=O)N3)ccc12` (configuration not stated), in test [1], the parasite load remaining is 62.4% (inactive). In addition, the viability in [1] turned out to be 136%. The figures for the fluorescence ratio in [2] and in test [5] were 0.96 (inactive) and 0.91 (inactive), respectively. The values for the inhibition in [3] and in test [4] were 1.36% (inactive) and 11.7% (inactive), respectively. The fold change in [6] (setting [20]) is 0.953 (inactive); in test [6] (setting [21]) it was 1.59. In addition, the cell count was determined as 10900 in test [6] (setting [22]) and 11400 in [6] (setting [23]). Moreover, the z-score in test [7] is -0.335 (inactive). Besides, the log fold change Tl+ flux in test [8] is -0.00455 (inactive); in test [9] it was -0.0136 (inactive); in [10] it was -0.0131 (inactive); in test [11], 0.0184 (inactive); in [12], -0.00524 (inactive); in test [13], -0.000517 (inactive). Besides, the log fold change Tl+ flux in [14] was 0.0432 (inactive); in test [15], -0.00476 (inactive); in [16], -0.0203 (inactive); in [17], -0.0148 (inactive).

Consider `COCC1=C(C(=O)OC(C)OC(=O)OC(C)C)N2C(=O)[C@@H](NC(=O)C(=NOC)c3csc(N)n3)[C@H]2SC1` (some centres not stated), for which the parasite load remaining in test [1] is 83.9% (inactive). The viability in test [1] was 70.5%. Besides, the fluorescence ratio is 0.97 (inactive) in [2] and 1 (inactive) in [5]. For the same compound, the inhibition was 1.98% (inactive) in test [3] and -0.1% (inactive) in [4]. The log fold change Tl+ flux in test [8] is 0.0206 (inactive); in [9] it was 0.0461 (inactive); in [10], 0.0192 (inactive); in test [11], 0.0327 (inactive); in test [12], 0.0109 (inactive); in test [13] it was 0.00217 (inactive). Further, the log fold change Tl+ flux is -0.0216 (inactive) in test [14], 0.0293 (inactive) in test [15], 0.0115 (inactive) in test [16] and 0.0178 (inactive) in [17].

With `CON=C(C(=O)N[C@@H]1C(=O)N2C(C(=O)O)=C(COC(N)=O)CS[C@H]12)c1ccco1`, the parasite load remaining in test [1] is 58.2% (inactive). Besides, the viability in [1] is 88.2%. The figures for the fluorescence ratio in test [2] and in test [5] were 1.07 (inactive) and 1 (inactive), respectively. The inhibition in test [3] was -4.09% (inactive); in test [4], 10.2% (inactive). In addition, the fold change in test [6] (setting [20]) was 0.935 (inactive); in test [6] (setting [21]), 2.12. The results for the cell count in [6] (setting [22]) and in [6] (setting [23]) were 10600 and 11300, respectively. The z-score in test [7] was -0.2 (inactive). Moreover, the log fold change Tl+ flux is 0.0216 (inactive) in test [8]; 0.0158 (inactive) in [9]; 0.00116 (inactive) in [10]; -0.0173 (inactive) in [11]; -0.0114 (inactive) in [12]; -0.0247 (inactive) in test [13]. Besides, the log fold change Tl+ flux is -0.0484 (inactive) in test [14], -0.0289 (inactive) in test [15], 0.0531 (inactive) in [16] and 0.0179 (inactive) in [17].
